# Measured values as given in PubChem BioAssay (EPA / NIEHS).
# The source made the active and inactive calls. The calls were made as follows: active = hit-call score of the fitted dose curve at least 0.9, where 1 is the maximum; inactive = score below 0.9.
# Key:
# Settings in all cases: mRNA level, 48 h; actives raise or lower the signal
# [1] = read-out: Insulin-like growth factor-binding protein 1 (IGFBP1), IGFBP1 (gene 3484); assay: LTEA_HepaRG_IGFBP1: Life Technologies and Expression Analysis (LTEA) Assay for Insulin-like growth factor-binding protein 1 (IGFBP1) using HepaRG (AID 2283508)
# Outline: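 Differentiated human HepaRG cells in serum-free induction medium were exposed in duplicate for 48 h to eight concentrations, top 100 uM with half-log dilutions, in 0.5% DMSO. Transcript levels came from qRT-PCR normalised to ACTB, GAPDH and POLR2A, fitted bidirectionally against DMSO.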
# [2] = read-out: Interleukin 6 (IL6), IL6 (gene 3569); assay: LTEA_HepaRG_IL6: Life Technologies and Expression Analysis (LTEA) Assay for Interleukin 6 (IL6) using HepaRG (AID 2283509)
# Outline: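 Changes in IL6 mRNA, up or down relative to 0.5% DMSO controls, were derived from concentration-response curves in human HepaRG cells treated for 48 h at up to 100 uM, with ACTB, GAPDH and POLR2A as normalizers.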
# [3] = read-out: Interleukin 6 Receptor (IL6R), IL6R (gene 3570); assay: LTEA_HepaRG_IL6R: Life Technologies and Expression Analysis (LTEA) Assay for Interleukin 6 Receptor (IL6R) using HepaRG (AID 2283510);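 as to AC50: TaqMan qRT-PCR signal normalized to ACTB GAPDH and POLR2A housekeeping genes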
# Outline: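 In this HepaRG screen, test chemicals act on cells for 48 h at up to 100 uM (eight half-log points, duplicate wells). IL6R expression is quantified by qRT-PCR after normalization to ACTB, GAPDH and POLR2A, with DMSO as baseline.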
# [4] = read-out: Potassium channel subfamily K member 1 (KCNK1), KCNK1 (gene 3775); assay: LTEA_HepaRG_KCNK1: Life Technologies and Expression Analysis (LTEA) Assay for Potassium channel subfamily K member 1 (KCNK1) using HepaRG (AID 2283511)
# Outline: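 Human HepaRG cultures receive test chemicals for 48 h in 0.5% DMSO, top concentration 100 uM with half-log dilutions. Induction or suppression of KCNK1 mRNA relative to DMSO is derived by bidirectional fitting of qRT-PCR data.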
# [5] = read-out: JUN Transcription Factor, JUN (gene 3725); assay: LTEA_HepaRG_JUN: Life Technologies and Expression Analysis (LTEA) Assay for JUN Transcription Factor using HepaRG (AID 2283513)
# Outline: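 Gene-expression endpoint: JUN mRNA (qRT-PCR, normalized to three reference genes) in HepaRG cultures treated 48 h with chemicals, duplicate wells, 100 uM maximum with half-log dilutions; bidirectional fitting relative to 0.5% DMSO.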
# [6] = read-out: Lipase C (LIPC), LIPC (gene 3990); assay: LTEA_HepaRG_LIPC: Life Technologies and Expression Analysis (LTEA) Assay for Lipase C (LIPC) using HepaRG (AID 2283514)
# Outline: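 In this multiplexed gene-expression screen, human HepaRG cultures received test chemicals for 48 h across eight concentrations with 100 uM highest, in duplicate. Values reflect LIPC mRNA induction or suppression versus DMSO vehicle, from normalized qRT-PCR.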
# [7] = read-out: Lipoprotein lipase (LPL), LPL (gene 4023); assay: LTEA_HepaRG_LPL: Life Technologies and Expression Analysis (LTEA) Assay for Lipoprotein lipase (LPL) using HepaRG (AID 2283515)
# Outline: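 Concentration-response testing used half-log steps from 100 uM in 0.5% DMSO on human HepaRG cells, 48 h, duplicate wells. Phenobarbital 1 mM served as induction control; LPL mRNA was normalized to ACTB, GAPDH, POLR2A.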
# [8] = read-out: MicroRNA 122 (MIR122), gene 406906; assay: LTEA_HepaRG_MIR122: Life Technologies and Expression Analysis (LTEA) Assay for MicroRNA 122 (MIR122) using HepaRG (AID 2283516); also: the transcript read is the microRNA miR-122
# Outline: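 Changes in transcript abundance, up or down relative to 0.5% DMSO vehicle, were scored after 48 h chemical treatment of HepaRG cells (maximum 100 uM). Quantification used TaqMan qRT-PCR normalized to housekeeping genes.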
# [9] = read-out: matrix metalloproteinase-10 (MMP10), MMP10 (gene 4319); assay: LTEA_HepaRG_MMP10: Life Technologies and Expression Analysis (LTEA) Assay for matrix metalloproteinase-10 (MMP10) using HepaRG (AID 2283517)
# Outline: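 In differentiated HepaRG cultures kept in 0.5% DMSO, test chemicals act for 48 h over an eight-point range with a top dose of 100 uM. Expression is then quantified by TaqMan RT-PCR against ACTB, GAPDH and POLR2A.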
# [10] = read-out: MYC, MYC (gene 4609); assay: LTEA_HepaRG_MYC: Life Technologies and Expression Analysis (LTEA) Assay for MYC using HepaRG (AID 2283518)
# Outline: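 Differentiated human HepaRG cells, plated 48 h then switched to serum-free induction medium, were exposed in duplicate for 48 h to 8-point half-log series up to 100 uM in 0.5% DMSO. MYC mRNA measured by qRT-PCR, normalized to ACTB/GAPDH/POLR2A.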
# [11] = read-out: Paternally Expressed 10 (PEG10), PEG10 (gene 23089); assay: LTEA_HepaRG_PEG10: Life Technologies and Expression Analysis (LTEA) Assay for Paternally Expressed 10 (PEG10) using HepaRG (AID 2283520);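 as to AC50: PEG10 transcript by qRT-PCR normalised to ACTB GAPDH and POLR2A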
# Outline: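 After 48 h exposure of differentiated HepaRG cells (0.5% DMSO vehicle, eight concentrations up to 100 uM, duplicates), PEG10 mRNA was measured by TaqMan qRT-PCR. Values were normalised to endogenous control genes and analysed bidirectionally against vehicle.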
# [12] = read-out: Nuclear factor NF-kappa-B p105 subunit (Homo sapiens) (UniProt P19838); assay: LTEA_HepaRG_NFKB1: Life Technologies and Expression Analysis (LTEA) Assay for Nuclear Factor Kappa B Subunit 1 (NFKB1) using HepaRG (AID 2283521);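 also: TaqMan qRT-PCR transcript normalised to ACTB GAPDH and POLR2A housekeeping genes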
# Outline: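 Differentiated human HepaRG cells in serum-free induction medium with 0.5% DMSO were exposed for 48 h to eight half-log concentrations, top 100 uM, in duplicate. NFKB1 mRNA measured by Fluidigm TaqMan qRT-PCR, normalised to ACTB, GAPDH and POLR2A; bidirectional fit versus DMSO.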
# [13] = read-out: Protein phosphatase 2A (PPP2R4), PTPA (gene 5524); assay: LTEA_HepaRG_PPP2R4: Life Technologies and Expression Analysis (LTEA) Assay for Protein phosphatase 2A (PPP2R4) using HepaRG (AID 2283522)
# Outline: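 Using HepaRG cultures maintained in 0.5% DMSO, chemicals are tested 48 h at up to 100 uM in duplicate. Induction or suppression of PPP2R4 mRNA, measured by qRT-PCR, is fitted bidirectionally against the vehicle baseline.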
# [14] = read-out: Phosphatase and tensin (PTEN), PTEN (gene 5728); assay: LTEA_HepaRG_PTEN: Life Technologies and Expression Analysis (LTEA) Assay for Phosphatase and tensin (PTEN) using HepaRG (AID 2283523)
# Outline: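 Expression of PTEN is quantified in the human liver line HepaRG following two days of dosing (top concentration 100 uM, half-log dilutions, 0.5% DMSO). Values derive from bidirectional curve fitting relative to DMSO controls.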
# [15] = read-out: solute carrier (SLC22A1), SLC22A1 (gene 6580); assay: LTEA_HepaRG_SLC22A1: Life Technologies and Expression Analysis (LTEA) Assay for solute carrier (SLC22A1) using HepaRG (AID 2283524);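 as to AC50: TaqMan qRT-PCR normalized to ACTB GAPDH and POLR2A housekeeping genes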
# Outline: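 Transcript induction or suppression of SLC22A1 in human HepaRG cultures is scored after 48 h chemical treatment, with DMSO (0.5%) as baseline for bidirectional fitting. Concentrations span eight half-log points topping at 100 uM.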
# [16] = read-out: Pyruvate Dehydrogenase Kinase 4 (PDK4), PDK4 (gene 5166); assay: LTEA_HepaRG_PDK4: Life Technologies and Expression Analysis (LTEA) Assay for Pyruvate Dehydrogenase Kinase 4 (PDK4) using HepaRG (AID 2283525)
# Outline: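 Eight-point, half-log concentration series (max 100 uM, 0.5% DMSO) applied to differentiated HepaRG cells for 48 h in duplicate. Endpoint: PDK4 mRNA induction or repression by qRT-PCR against DMSO baseline.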
# [17] = read-out: NAD(P)H dehydrogenase [quinone] 1 (NQO1), NQO1 (gene 1728); assay: LTEA_HepaRG_NQO1: Life Technologies and Expression Analysis (LTEA) Assay for NAD(P)H dehydrogenase [quinone] 1 (NQO1) using HepaRG (AID 2283526)
# Outline: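 In this assay, gene expression is read by qRT-PCR after 48 h exposure of HepaRG cells to eight concentrations (max 100 uM, half-log) in 0.5% DMSO. Each chemical runs in duplicate, and activity is scored relative to vehicle.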
# [18] = read-out: matrix metalloproteinase-3 (MMP3), MMP3 (gene 4314); assay: LTEA_HepaRG_MMP3: Life Technologies and Expression Analysis (LTEA) Assay for matrix metalloproteinase-3 (MMP3) using HepaRG (AID 2283519)
# Outline: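 Human liver HepaRG cultures received chemicals (top concentration 100 uM, 0.5% DMSO) for 48 h in duplicate. MMP3 mRNA induction or loss was then assessed via TaqMan qRT-PCR with housekeeping-gene normalisation.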
# [19] = read-out: Keratin 19 (KRT19), KRT19 (gene 3880); assay: LTEA_HepaRG_KRT19: Life Technologies and Expression Analysis (LTEA) Assay for Keratin 19 (KRT19) using HepaRG (AID 2283512)
# Outline: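 Differentiated human HepaRG cells, plated 48 h, were exposed in duplicate for 48 h in serum-free induction medium to eight half-log concentrations up to 100 uM in 0.5% DMSO. KRT19 mRNA was quantified by qRT-PCR, normalized to ACTB, GAPDH and POLR2A, and fitted bidirectionally versus DMSO.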
# Chain of Nuclear factor NF-kappa-B p105 subunit (Homo sapiens) (P19838 whole entry, looked up): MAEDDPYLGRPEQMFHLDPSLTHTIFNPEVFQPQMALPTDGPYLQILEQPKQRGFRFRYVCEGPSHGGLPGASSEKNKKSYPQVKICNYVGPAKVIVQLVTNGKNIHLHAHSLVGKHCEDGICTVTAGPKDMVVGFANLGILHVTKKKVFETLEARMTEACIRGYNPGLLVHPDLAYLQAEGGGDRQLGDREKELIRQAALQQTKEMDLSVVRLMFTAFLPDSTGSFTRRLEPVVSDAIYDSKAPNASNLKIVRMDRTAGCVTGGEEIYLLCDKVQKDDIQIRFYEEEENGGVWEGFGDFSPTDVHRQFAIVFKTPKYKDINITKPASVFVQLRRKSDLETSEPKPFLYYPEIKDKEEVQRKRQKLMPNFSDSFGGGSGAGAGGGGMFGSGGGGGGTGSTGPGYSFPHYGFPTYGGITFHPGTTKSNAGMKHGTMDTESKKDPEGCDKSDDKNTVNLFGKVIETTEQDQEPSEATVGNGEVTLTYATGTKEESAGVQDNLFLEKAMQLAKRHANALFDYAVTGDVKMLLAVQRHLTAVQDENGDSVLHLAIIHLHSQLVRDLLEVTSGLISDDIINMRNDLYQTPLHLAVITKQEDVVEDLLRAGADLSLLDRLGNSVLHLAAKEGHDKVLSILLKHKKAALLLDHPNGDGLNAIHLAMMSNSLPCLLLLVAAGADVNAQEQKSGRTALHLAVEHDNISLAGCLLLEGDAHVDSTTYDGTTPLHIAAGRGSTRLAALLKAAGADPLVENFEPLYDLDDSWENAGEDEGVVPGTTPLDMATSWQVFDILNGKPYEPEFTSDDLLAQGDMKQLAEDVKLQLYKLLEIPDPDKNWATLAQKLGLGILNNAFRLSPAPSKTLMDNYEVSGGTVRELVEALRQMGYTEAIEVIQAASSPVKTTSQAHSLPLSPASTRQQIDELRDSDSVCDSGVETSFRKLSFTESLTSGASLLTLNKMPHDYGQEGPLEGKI
smiles,measurement,setting,value
ClC1=C(Cl)[C@]2(Cl)[C@@H]3[C@H]4C[C@H]([C@@H]5O[C@H]45)[C@@H]3[C@@]1(Cl)C2(Cl)Cl,outcome,[1],inactive
same,outcome,[2],inactive
same,AC50,[3],9.92 µM (active)
same,outcome,[4],inactive
same,outcome,[5],inactive
same,AC50,[6],50 µM (active)
same,outcome,[7],inactive
same,AC50,[8],31.6 µM (active)
same,outcome,[9],inactive
same,AC50,[10],11 µM (active)
same,outcome,[11],inactive
same,outcome,[12],inactive
same,outcome,[13],inactive
same,outcome,[14],inactive
same,AC50,[15],31.7 µM (active)
same,outcome,[16],inactive
same,outcome,[17],inactive
Cc1ccccc1O,outcome,[1],inactive
same,outcome,[2],inactive
same,outcome,[3],inactive
same,outcome,[4],inactive
same,outcome,[5],inactive
same,outcome,[6],inactive
same,outcome,[7],inactive
same,outcome,[8],inactive
same,outcome,[9],inactive
same,outcome,[10],inactive
same,outcome,[11],inactive
same,outcome,[12],inactive
same,outcome,[13],inactive
same,outcome,[14],inactive
same,outcome,[15],inactive
same,outcome,[16],inactive
same,outcome,[17],inactive
Oc1c(Cl)c(Cl)c(Cl)c(Cl)c1Cl,AC50,[1],7.05 µM (active)
same,AC50,[3],5.66 µM (active)
same,AC50,[4],34.5 µM (active)
same,outcome,[5],inactive
same,AC50,[6],4.24 µM (active)
same,AC50,[7],5.08 µM (active)
same,AC50,[8],3.65 µM (active)
same,AC50,[9],25.5 µM (active)
same,AC50,[10],16.1 µM (active)
same,AC50,[11],2.11 µM (active)
same,AC50,[13],2.22 µM (active)
same,AC50,[14],6.88 µM (active)
same,AC50,[15],3.31 µM (active)
same,outcome,[16],inactive
same,AC50,[17],6.48 µM (active)
CCOCCOC(C)=O,outcome,[1],inactive
same,outcome,[2],inactive
same,outcome,[3],inactive
same,outcome,[4],inactive
same,outcome,[5],inactive
same,outcome,[6],inactive
same,outcome,[7],inactive
same,outcome,[8],inactive
same,outcome,[9],inactive
same,outcome,[10],inactive
same,outcome,[18],inactive
same,outcome,[11],inactive
same,outcome,[13],inactive
same,outcome,[14],inactive
same,outcome,[15],inactive
same,outcome,[16],inactive
same,outcome,[17],inactive
CCC(C)(c1ccc(O)cc1)c1ccc(O)cc1,outcome,[1],inactive
same,outcome,[2],inactive
same,outcome,[3],inactive
same,outcome,[4],inactive
same,outcome,[19],inactive
same,outcome,[5],inactive
same,outcome,[6],inactive
same,outcome,[7],inactive
same,outcome,[8],inactive
same,outcome,[9],inactive
same,outcome,[10],inactive
same,AC50,[11],80.3 µM (active)
same,outcome,[12],inactive
same,outcome,[13],inactive
same,outcome,[14],inactive
same,outcome,[15],inactive
same,outcome,[16],inactive
same,outcome,[17],inactive
CCCN(CCC)N=O,outcome,[1],inactive
same,outcome,[2],inactive
same,outcome,[3],inactive
same,outcome,[4],inactive
same,outcome,[19],inactive
same,outcome,[5],inactive
same,outcome,[6],inactive
same,outcome,[7],inactive
same,outcome,[8],inactive
same,outcome,[9],inactive
same,outcome,[10],inactive
same,outcome,[11],inactive
same,outcome,[12],inactive
same,outcome,[13],inactive
same,outcome,[14],inactive
same,outcome,[15],inactive
same,outcome,[16],inactive
same,outcome,[17],inactive
COc1ccc(O)c(C(C)(C)C)c1,outcome,[1],inactive
same,outcome,[2],inactive
same,outcome,[3],inactive
same,outcome,[4],inactive
same,outcome,[19],inactive
same,outcome,[5],inactive
same,outcome,[6],inactive
same,outcome,[7],inactive
same,outcome,[8],inactive
same,outcome,[9],inactive
same,outcome,[10],inactive
same,outcome,[11],inactive
same,outcome,[13],inactive
same,outcome,[14],inactive
same,outcome,[16],inactive
same,outcome,[17],inactive
CC(C)(O)C(=O)Nc1ccc([N+](=O)[O-])c(C(F)(F)F)c1,AC50,[1],0.0432 µM (active)
same,outcome,[2],inactive
same,outcome,[3],inactive
same,AC50,[4],0.052 µM (active)
same,AC50,[5],0.0328 µM (active)
same,AC50,[6],0.0399 µM (active)
same,outcome,[7],inactive
same,outcome,[8],inactive
same,outcome,[9],inactive
same,AC50,[10],0.0308 µM (active)
same,AC50,[18],0.0298 µM (active)
same,AC50,[11],25 µM (active)
same,AC50,[13],0.0226 µM (active)
same,outcome,[14],inactive
same,outcome,[15],inactive
same,outcome,[16],inactive
same,AC50,[17],0.0268 µM (active)
